# Screening results as filed in PubChem BioAssay.
# In the library only some 15% were active in any assay of this set; here they are far more common.
# ELG1 DNA repair – blocks ELG1-dependent DNA repair in HEK293T cells | Potency, µM (series often up to 46.1 µM), for inactives: at the top dose activity change, negative = inhibition, most hits filed as inhibitors | HEK293T ELG1-luciferase reporter, luminescence, 16 h; DNA damage induced by 5-fluorouridine | actives 2.3% (n = 330,000) | AID 504467; further: nearly all actives have a fitted effect of over 55% in size
#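 Cells (2,000 per well) received 5-fluorouridine plus test compound or DMSO and were incubated 16 hr at 37 °C, 5% CO2. Luciferase activity was read by luminescence 30 min after ONE-Glo addition; signal suppression marked inhibition of damage-induced ELG1 function.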
# TDP1 cell noCPT – qHTS for Inhibitors of human tyrosyl-DNA phosphodiesterase 1 (TDP1): qHTS in cells in absence of CPT. DT40 Tdp1-/- hTDP1 cells, no CPT, ATP luminescence, 48 h. Potency, µM (titrated, usually from 46.2 µM), without a hit: at the highest dose activity change, negative = growth inhibition, hits mostly inhibitors. actives 15% (n = 420,000); further: nearly all actives have a fitted effect of over 55% in size
#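 Luminescent ATP content (CellTiter-Glo) served as the growth readout. Knockout chicken DT40 cells expressing human TDP1 were exposed to compounds without camptothecin for a minimum 48 hr at 37 °C.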
# TDP1 cell CPT – DT40-hTDP1 cell growth loss with CPT. chicken DT40 Tdp1-/-;hTDP1 cells + 20 nM CPT, ATP luminescence, 48 h. Potency, µM (highest dose often 46.2 µM), inactives show top-dose activity change, negative = growth inhibition, hits mostly inhibitors. actives 12% (n = 420,000). AID 686979; further: nearly all actives have a fitted effect of over 55% in size
#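 Chicken DT40 Tdp1-/- cells complemented with human TDP1, 400 cells/well, exposed to compounds plus 20 nM camptothecin for at least 48 h at 37 C; viability read as ATP content by CellTiter-Glo luminescence.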
# 12-LOX inh – ALOX12 (human) lipoxygenase inhibition | purified 12hLO, xylenol orange hydroperoxide absorbance | Potency, µM (top dose mostly 108 µM), for inactives: at the highest dose activity change, negative = inhibition, most hits filed as inhibitors | actives 1.1% (n = 580,000) | AID 1671190
# Target sequence (P18054 whole entry, looked up): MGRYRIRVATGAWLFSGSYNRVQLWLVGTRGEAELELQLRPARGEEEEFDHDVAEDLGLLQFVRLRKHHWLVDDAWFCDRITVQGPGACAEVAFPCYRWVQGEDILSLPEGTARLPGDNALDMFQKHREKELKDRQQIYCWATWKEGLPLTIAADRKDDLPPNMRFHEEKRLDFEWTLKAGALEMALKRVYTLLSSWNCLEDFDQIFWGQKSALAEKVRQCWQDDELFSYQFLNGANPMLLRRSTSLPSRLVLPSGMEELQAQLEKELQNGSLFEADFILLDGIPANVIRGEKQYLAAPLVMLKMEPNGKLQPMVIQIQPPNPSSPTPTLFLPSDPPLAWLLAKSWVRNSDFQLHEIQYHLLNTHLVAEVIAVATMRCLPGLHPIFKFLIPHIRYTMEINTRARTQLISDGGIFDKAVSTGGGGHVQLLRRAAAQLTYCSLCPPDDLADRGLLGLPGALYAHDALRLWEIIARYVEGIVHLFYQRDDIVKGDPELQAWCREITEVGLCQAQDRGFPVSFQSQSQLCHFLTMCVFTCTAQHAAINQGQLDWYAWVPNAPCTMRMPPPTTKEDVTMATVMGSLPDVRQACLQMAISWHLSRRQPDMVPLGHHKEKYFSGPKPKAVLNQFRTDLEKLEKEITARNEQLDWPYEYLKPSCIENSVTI
#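 Hydroperoxide product was detected by ferrous iron/xylenol orange as the 573 to 405 nm absorbance ratio. Arachidonic acid at 40 uM (final) was turned over for 30 min at room temperature by 150 nM human 12hLO, pH 7.0 Hepes buffer, after 15 min compound preincubation.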
# Gal4-VP16 FLuc – inhibits Gal4-VP16 luciferase reporter, ROR gamma counter-screen; Drosophila S2 Gal4-VP16 UAS-luciferase, luminescence, 20 h; Potency, µM (doses to about 53.6 µM), for inactives: top-dose activity, negative = inhibition, hits mostly inhibitors; actives 3.5% (n = 310,000);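 further: Gal4-VP16 expression switched on by copper sulfate through the metallothionein promoter; nearly all actives have a fitted effect of over 50% in size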
# RORg inh – ROR gamma (mouse) transcription inhibition | AID 2551 | Potency, µM (top dose mostly 53.6 µM), for the others: top-dose activity change, negative = inhibition, most hits filed as inhibitors | Drosophila S2 Gal4-RORgamma UAS-luciferase reporter, 20 h | actives 5.4% (n = 310,000); further: nearly all actives have a fitted effect of over 60% in size
#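 Luciferase reporter read in Schneider cells carrying Gal4-RORγ (mouse) and UAS-Photinus luciferase; cells given compound 1 h before 700 uM copper sulfate induction, then incubated 20 h at ambient temperature.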
# * = called active by the depositor; ? = inconclusive; / = no result shown; [ ] = dose if it differs, or a comment. The call rests on the fitted dose curve; in most records, active means well fitted curve in the direction sought with a large enough effect; inconclusive means small, poorly fitted or top-dose-only effect, or another doubt; inactive means no such curve, though single readings can be large; an effect the other way counts as inactive or inconclusive. On the % scale 0 is the no-effect control and ±100 the full control effect; potency means the concentration at half of the fitted maximal effect.
SMILES,ELG1 DNA repair,TDP1 cell noCPT,TDP1 cell CPT,12-LOX inh,Gal4-VP16 FLuc,RORg inh
COc1ccc(CN(C)C(=O)c2cccc(S(=O)(=O)N3CCCc4ccccc43)c2)c(OC)c1OC,/,21µM*,18µM*,-22%,/,/
Cc1ccc(C(=O)Nc2ccc3oc(-c4ccncc4)nc3c2)cc1,/,/,/,-26%,/,/
Cc1occc1-c1nc2ccncc2[nH]1,/,/,/,54%[176 µM],/,/
Cc1cccc(NC(=O)CSc2nnc(-c3ccco3)c(-c3ccco3)n2)c1C,-7%,?,-7%,/,-13%,-3%
CCCCOc1ccc(S(=O)(=O)n2c(C)nc3ccccc32)cc1,-14%,?,?,-2%[57.4 µM],?,22%
Cc1ccc([N+](=O)[O-])cc1NC(=O)CCSc1ccc(Cl)cc1,0%,-33%,-15%,4%,-7%[0.365 µM],-45%
COc1ccccc1NC(=O)C1=C(C)Nc2nc(SCc3ccccc3Cl)nn2C1c1ccccn1 (configuration not stated),/,?,?,-38%,/,/
CCc1ccc(C(NS(=O)(=O)c2cccs2)c2cccs2)cc1 (configuration not stated),/,/,/,-50%,/,/
COc1ccc(-c2cn3c(n2)sc2cc(C(=O)NC4CCCCC4)ccc23)cc1,/,-24%,?,?,/,/
O=C(CSCc1nc2cccnc2n1C1CCCCC1)NCc1cccc(Cl)c1,/,10µM*,23µM*,-4%,/,/
COc1ccc(-c2cc(C(=O)NCC3CCCO3)c3cc(C(C)C)ccc3n2)cc1 (configuration not stated),-28%,?,16µM*,?,?,?
COc1ccc(/C=C/C(=O)/C=C/c2ccc(OC)cc2OC)c(OC)c1,/,?,?,-1%,-16%,-10%
COc1ccc(C(=O)N/N=C/c2ccc(OC)c(COc3ccc(F)cc3F)c2)cc1,9.2µM*,18µM*,?,-3%,?,13µM*
O=C(Nc1cccc(-c2cn3c(n2)SCC3)c1)c1ccc(Br)o1,?,-18%,?,-4%,7%,?
CCn1c2ccccc2c2nc3ccccc3nc21,-1%,18µM*,?,/,-2%,-7%
CC(C1SC(=S)NC1=O)C1SC(=S)NC1=O (configuration not stated),/,-25%,-25%,13µM*,/,/
Clc1ccc(COn2c(-c3ccccc3)nc3ccccc32)cc1,10%,23µM*,?,-6%,?,10µM*
CCOc1ccc(-n2nc3ccc(NC(=O)c4ccc5c(c4)OCCO5)cc3n2)cc1,?,5.8µM*,3.3µM*,?,11µM*,10µM*
COc1ccc(C(=O)N2CCN(c3ccc(NC(=O)c4ccco4)cc3)CC2)cc1,20%,-28%,-13%,19%,-3%,0%
COc1ccc(C2(C(=O)NCc3ccc4ccccc4c3)CCOCC2)cc1,/,/,/,0%[6.33 µM],/,/
CCC(=O)Nc1nc(-c2ccc3c(c2)OCCO3)cs1,?,-21%,?,-33%,?,?
CCOCCCNC(=S)N(Cc1ccccc1)Cc1nc2ccccc2c(=O)[nH]1,?,?,-24%,-18%,?,11µM*
O=C(N/N=C/c1cn(-c2ccccc2)nc1-c1cccnc1)c1ccc(F)cc1,?,?,?,459%,4µM*,2.8µM*
CC(c1ccccc1)n1c(-c2ccccc2)n[nH]c1=S (configuration not stated),/,-30%,-17%,/,/,/
CC(C)NC(=O)Nc1ccc2c(c1)C(=O)N([C@H](C)CO)C[C@H](C)[C@@H](CN(C)Cc1ccc3c(c1)OCO3)OCCCC[C@@H](C)O2,/,-25%,-4%,0%,/,/
SMILES,ELG1 DNA repair,TDP1 cell noCPT,TDP1 cell CPT,12-LOX inh,Gal4-VP16 FLuc,RORg inh
CCOC(=O)c1cnc2ccc(OCC)cc2c1N1CCN(c2cccc(Cl)c2)CC1,/,8.2µM*,16µM*,?,/,/
O=C(O)CCn1cc(/C=C/C(=O)c2ccc(Cl)cc2)c(-c2ccc(Br)cc2)n1,?,23µM*,16µM*,?,?,7.1µM*
CC1CCN(C(=O)CSc2nnc(-c3ccc(S(=O)(=O)N4CCOCC4)cc3)n2C)CC1,-14%,-12%,-23%,2%,-15%,?
CCCN1CCC(=O)N([C@H](CSc2ccc(C)cc2)Cc2ccccc2)CC1,-1%,?,29µM*,9%,-10%,34%
O=C(O)CCCC(=O)Nc1ccc(Cl)cc1,4%,-14%,4%,7%,0%,22%
O=C(Nc1ccc(-c2nc3ccccc3o2)cc1)C1CC1,/,/,/,-9%,/,/
CC(C)NC(=O)C1(C)CCN1C(=O)C1(c2ccccc2)CC1 (configuration not stated),/,-24%,?,10%,/,/
CCOC(=O)CSc1nc2ccc(NC(=O)c3ccc(Cl)cc3)cc2s1,/,?,-27%,-4%,/,/
CCCC1c2nccn2CCCN1C(=O)c1ccoc1C (configuration not stated),/,/,/,0%,/,/
CCOc1ccccc1NC(=S)Nc1ccccc1F,-4%,-9%,-7%,?,?,11µM*
COC(=O)c1c(NC(=O)COc2ncnc3ccccc23)sc(C)c1C,-9%,26µM*,?,-15%,0%,6%
Cc1cnc(CCNC(=O)CC(C)C)n1Cc1ccc(F)cc1,/,/,/,37%,/,/
COc1cc(C(=O)Nc2ccc(Br)cc2C(=O)c2cc(OC)c(OC)c(OC)c2)cc(OC)c1OC,?,3.7µM*,13µM*,21%,-7%,-14%
COc1ccc(CC(=O)Nc2ncc([N+](=O)[O-])s2)cc1OC,3%,?,?,35µM*,23%,37%
CNC(=O)NC[C@H]1CCN(Cc2ccc(C#N)cc2)C[C@H]1N(C)C,/,/,/,15%,/,/
Cc1nnc(Cc2ccccc2)c2n[nH]c(C)c12,/,0.73µM*,0.73µM*,14%,/,/
CC(NCc1ccccc1)C(=O)C12CC3CC(CC(C3)C1)C2 (configuration not stated),/,/,/,-19%,/,/
Cc1ccc(SC2=NS(=O)(=O)c3ccccc32)c(C)c1,/,1.3µM*,1.4µM*,/,/,/
N#Cc1cnc(Nc2nc3ccccc3o2)nc1-c1ccccc1,-16%,?,?,27%,5µM*,2.5µM*
